Assay outcomes as filed in PubChem BioAssay.
Hits are enriched below; roughly 7.5% of the tested compounds scored in any of these assays.
Rab9 promoter act: qHTS Assay for Rab9 Promoter Activators | AID 485297, 2010 | Potency, µM (highest dose often 9.22 µM), for the others: top-dose activation, negative = inhibition, most hits filed as activators | Huh7 Rab9 promoter-luciferase reporter, luminescence, 24 h | 2.8% of 320,000 active; further: % of control where 0% means no effect; nearly all actives have a fitted effect of over 60% in size
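Cell-based reporter: Huh7 stable for Rab9 promoter-driven luciferase, plated in reduced-serum medium with 10% FBS at 1500 cells/well, compound-treated 24 h at 37 °C, luminescence read after 10 min reagent.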
NPC1 promoter act: qHTS Assay for NPC1 Promoter Activators; Huh7 NPC1 promoter luciferase reporter, 24 h; Potency, µM (doses to about 9.22 µM), without a hit: top-dose activation, hits mostly activators; 2.4% of 320,000 active; further: % of control where 0% means no effect; nearly all actives have a fitted effect of over 60% in size
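Luminescence from an NPC1 promoter-driven luciferase reporter in stably transfected Huh7 cells was measured after 24 h compound treatment at 37 °C, followed by 10 min ambient incubation with luciferase detection reagent.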
FLuc modulator: qHTS profiling assay for firefly luciferase inhibitor/activator using purifed enzyme and Km concentrations of substrates (counterscreen for miR-21 project) | purified FLuc, Km substrates, luminescence inhibition | Potency, µM (doses to about 57.5 µM), for the others: top-dose activity change, negative = inhibition, actives largely listed as inhibitors | 6.9% of 360,000 active | AID 588342, 2011;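 further: plate controls were vehicle for no effect and reference inhibitor for full effect; nearly all actives have a fitted effect of over 55% in size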
Target sequence (P08659 whole entry, looked up): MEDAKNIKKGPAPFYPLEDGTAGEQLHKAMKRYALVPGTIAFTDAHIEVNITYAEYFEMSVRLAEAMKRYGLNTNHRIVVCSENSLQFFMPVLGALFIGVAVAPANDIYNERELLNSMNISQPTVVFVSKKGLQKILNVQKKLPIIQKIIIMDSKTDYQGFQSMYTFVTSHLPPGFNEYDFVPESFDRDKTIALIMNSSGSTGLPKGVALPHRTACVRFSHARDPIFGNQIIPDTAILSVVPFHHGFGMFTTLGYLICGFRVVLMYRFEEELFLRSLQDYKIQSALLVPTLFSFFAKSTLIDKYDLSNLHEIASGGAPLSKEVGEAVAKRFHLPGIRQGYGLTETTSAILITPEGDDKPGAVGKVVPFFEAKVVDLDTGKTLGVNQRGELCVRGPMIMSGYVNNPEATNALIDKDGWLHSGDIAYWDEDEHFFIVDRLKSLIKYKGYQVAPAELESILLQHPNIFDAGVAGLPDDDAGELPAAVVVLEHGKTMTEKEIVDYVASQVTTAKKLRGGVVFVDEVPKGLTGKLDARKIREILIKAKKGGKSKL
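Purified P. pyralis luciferase, 10 nM final, with Km-level 10 uM D-luciferin and 10 uM ATP in 50 mM Tris acetate pH 7.5, 10 mM Mg acetate, 0.01% Tween-20, 0.05% BSA; 6-point qHTS titration about 60 µM downward; luminescence read.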
ELG1 genotoxic: qHTS screen for small molecules that induce genotoxicity in human embryonic kidney (HEK293T) cells expressing luciferase-tagged ELG1. HEK293T ELG1-luciferase reporter, luminescence, 16 h. Potency, µM (top dose mostly 46 µM), for inactives: at the highest dose activity change, positive = activation, usual class: activators. 1.3% of 330,000 active; further: % of control where 0% means no effect; nearly all actives have a fitted effect of over 60% in size
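Luminescence read-out: rising ELG1-luciferase signal, reflecting elevated ELG1 protein under genetic stress, flags genotoxic compounds. Cells were treated for 16 hr at 37 °C before ONE-Glo detection.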
SMN2 splice enh: qHTS Assay for Enhancers of SMN2 Splice Variant Expression; HEK293 SMN2-luciferase splicing reporter, luminescence, 30-36 h; Potency, µM (series often up to 46.1 µM), for inactives: top-dose activity change, positive = activation, usual class: activators; 2.8% of 210,000 active; AID 1458, 2008; further: % of control where 0% means no effect; nearly all actives have a fitted effect of over 55% in size
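HEK293 cells carry an SMN2 minigene-luciferase reporter in which exon 7 inclusion puts luciferase in frame. Cells were seeded at 2000 cells/well, attached for 10-12 hours, then exposed to compounds for 30-36 hours at 37C before ONE-Glo luminescence.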
* marks the source's active call; other numbers are inactive results; ? = inconclusive; . = no result given; [ ] = another dose, or the depositor's remark. The call rests on the fitted dose curve; in most records, active means well fitted curve in the direction sought with a large enough effect; inconclusive means small, poorly fitted or top-dose-only effect, or another doubt; inactive means no such curve, though single readings can be large; an effect the other way counts as inactive or inconclusive. Potency means the concentration at half of the fitted maximal effect.

SMILES | Rab9 promoter act | NPC1 promoter act | FLuc modulator | ELG1 genotoxic | SMN2 splice enh
COc1ccc(O)c(C(=O)/C=C/c2cc3ccccc3o2)c1 | -7% | -2% | ? | . | .
Cc1ccc(F)cc1NC(=O)COC(=O)C1CCN(c2ccc(C(F)(F)F)cn2)CC1 | 0% | 0% | 0% | 15% | .
O=C(CSc1nncs1)Nc1ccc(N2CCCCC2)cc1 | 21% | 18% | 13µM* | 4% | .
O=C1C=CC(=O)c2c1ccc1c2ccc2ccccc21 | . | . | . | . | -13%[20.6 µM]
CCOC(=O)c1sc2nc(C3CC3)cc(-c3ccc(F)cc3)c2c1N | 1% | -1% | 7% | 1% | -6%
S=C(NCCc1ccccc1)Nc1cnc2ccccc2c1 | ? | 25% | 27µM* | ? | ?
Cc1cc(C(=O)Nc2ccccc2)oc1C | 2.8µM* | ? | 12µM* | ? | 20µM*
Cc1ccc(C2=C(Cl)C(=O)C(c3ccc(C)cc3)=C(Cl)C2=O)cc1 | . | . | . | . | -2%[9.22 µM]
N/C(=N\OC(=O)c1cccs1)c1ccccc1 | ? | ? | 0.67µM* | ? | ?
FC(F)(F)c1cc(NC(=S)Nc2ccc3cc4ccccc4cc3c2)cc(C(F)(F)F)c1 | . | . | . | . | -3%
O=[N+]([O-])c1cc(-c2nc(-c3ccco3)no2)ccc1NCc1ccccc1 | . | . | 15µM* | . | .
O=C(c1ccc2c(c1)N(Cc1ccccc1)C(=O)c1ccccc1S2(=O)=O)N1CCN(c2ccccc2)CC1 | . | . | -5% | . | 2%
CCc1ccc(NC(=O)N2CCC(c3ccccc3)C2)cc1 (stereo unspecified) | 0.89µM* | 1.1µM* | 6.7µM* | ? | 25µM*
COc1cc(/C=C2/CC/C(=C/c3ccc(O)c(OC)c3)C2=O)ccc1O | -2% | -5% | 11µM* | -4% | .
Cc1nc(/C(N)=N/OC(=O)c2cccc(Cl)c2)c(C(F)(F)F)o1 | -5% | 1% | ? | -1% | .
Cc1c(CN2CCCC(C(=O)c3cccc(OC(C)C)c3)C2)c(=O)n(-c2ccccc2)n1C (stereo unspecified) | 0% | 0% | -1% | 1% | -23%
O=C(Nc1ccccc1)Nc1ccc2ocnc2c1 | 1.3µM* | ? | 11µM* | 13% | ?
C/C(=C\C(=O)c1ccc(Cl)cc1)Nc1ccc(N2CCOCC2)cc1 | -2% | -1% | 7% | -1% | -32%
COc1cc(Cl)ccc1OCc1cc(C(=O)N(C)Cc2nnc(C)o2)no1 | 26% | 29% | ? | ? | .
c1ccc(-c2n[nH]c(-c3ccccn3)n2)nc1 | 2.8µM* | 3.5µM* | 15µM* | 6.5µM* | 11µM*
Cn1cc(/C=N/NC(=O)c2cc3cc(Br)ccc3o2)c2ccccc21 | 5% | 9% | 8.5µM* | -1% | .
COC(=O)Cc1csc(NC(=O)c2ccc3ncsc3c2)n1 | ? | 21% | 24µM* | 16% | .
CCN(CC)C(=N)/C(C#N)=N/Nc1ccc(C)cc1 | 2µM* | 2µM* | 9.5µM* | ? | .
CCCn1nnc(NC(=O)c2ccc3c(c2)OCO3)n1 | 1.6µM* | 2.8µM* | 19µM* | ? | .
CCC(C)Nc1ncnc2c1cnn2Cc1ccc(Cl)cc1 (stereo unspecified) | -3% | -4% | -1% | -6% | -13%
SMILES | Rab9 promoter act | NPC1 promoter act | FLuc modulator | ELG1 genotoxic | SMN2 splice enh
O=C(O)C(=O)/C(=C\c1ccsc1)c1ccc2ccccc2n1 | 21% | 18% | ? | ? | .
Cc1cccc(N2CCN(C(=O)CCCOc3ccccc3)CC2)c1C | 2.5µM* | 3.2µM* | 7.6µM* | 2.6µM* | 16µM*
Cc1cc(O)c(C(c2ccccc2)N2CCN(c3ccc(F)cc3)CC2)c(=O)n1Cc1ccco1 (stereo unspecified) | . | . | -15% | . | .
COc1ccc(C(=O)N2CCN(C(=O)COc3ccc(C)cc3)CC2)cc1OC | . | . | 15µM* | . | -13%
O=[N+]([O-])c1cccc(S(=O)(=O)NCCCn2ccnc2)c1 | 3% | 0% | 0% | -5% | .
COc1ccc(/C=C(\C#N)C(=O)OCC(=O)Nc2ccc(-c3nc4ccc(C)cc4s3)cc2)cc1 | 0.4µM* | 0.45µM* | 1.7µM* | 0.65µM* | 2.5µM*
COc1ccc(-c2nc3ccccc3s2)cc1NC(=O)c1cc(OC)c(OC)c(OC)c1 | . | . | ? | . | 4%
Cc1ccc(-n2ncc3c(NCCCN4CCOCC4)ncnc32)cc1Cl | . | . | 9.5µM* | . | .
Cc1cc(C)n2nc(C(=O)Nc3ccc(S(=O)(=O)N4CCCC4)cc3)nc2n1 | 1% | -3% | 3% | -3% | .
